Measurements reported in the supplement of paper PMC6555819.

Assays:
Test in all cases: PBM binding z-score (relative to random genomic background probes); higher = stronger binding; sequences stand for … in GC…GCGATTGACAGCGTAGAATGAAGG
[1] = test system: PPARg:RXRa DBDmut IVT, anti-RXR (DBD mutation: RXRa K156A/R161A, NR concentration 270 nM, RXRa partner concentration 90 nM)
Method in brief: (§1)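 The probes on custom Agilent 4×180K protein-binding microarrays were double-stranded, with 34-nt variable regions bearing direct-repeat seeds, single-nucleotide variants, half-site ablations and random human genomic background sequences. Incubation lasted 1 h with ligand-free nuclear receptor dimers in PBS pH 7.4, 2% milk, 0.02% Triton X-100, 1 mM DTT, 0.2 mg/mL BSA and 0.4 mg/ml salmon testes DNA. Antibodies against each partner (one per run) detected bound dimers, and fluorescence scans were regression-normalized. Binding z-scores take the random background probes as reference.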

[2] = test system: PPARg:RXRa IVT, anti-PPARg (NR concentration 270 nM, RXRa partner concentration 90 nM)
Method in brief: as §1

[3] = test system: PPARg DBDmut:RXRa IVT, anti-PPARg (DBD mutation: PPARg1 K132A/R137A, NR concentration 270 nM, RXRa partner concentration 90 nM)
Method in brief: as §1

[4] = test system: PPARg DBDmut IVT, anti-PPARg (DBD mutation: PPARg1 K132A/R137A, NR concentration 270 nM)
Method in brief: as §1

[5] = test system: PPARg homodimer (NR concentration 180 nM)
Method in brief: as §1

[6] = test system: PXR:RXRa (NR concentration 270 nM, RXRa partner concentration 90 nM)
Method in brief: as §1

[7] = test system: PXR homodimer (NR concentration 270 nM)
Method in brief: as §1

[8] = test system: RARa:RXR (NR concentration 270 nM, RXRa partner concentration 90 nM)
Method in brief: as §1

[9] = test system: RARa homodimer (NR concentration 270 nM)
Method in brief: as §1

[10] = test system: RARb:RXRa (NR concentration 270 nM, RXRa partner concentration 90 nM)
Method in brief: as §1

[11] = test system: RARb homodimer (NR concentration 270 nM)
Method in brief: as §1

[12] = test system: RARg:RXRa (NR concentration 270 nM, RXRa partner concentration 90 nM)
Method in brief: as §1

[13] = test system: RARg homodimer (NR concentration 270 nM)
Method in brief: as §1

[14] = test system: RXRa DBDmut IVT, anti-RXR (DBD mutation: RXRa K156A/R161A, NR concentration 90 nM)
Method in brief: as §1

[15] = test system: RXRa homodimer (NR concentration 180 nM)
Method in brief: as §1

[16] = test system: THRa:RXRa (NR concentration 90 nM, RXRa partner concentration 90 nM)
Method in brief: as §1

[17] = test system: THRa homodimer (NR concentration 90 nM)
Method in brief: as §1

[18] = test system: VDR homodimer (NR concentration 270 nM)
Method in brief: as §1

Sequence	PBM binding z-score [1]	PBM binding z-score [2]	PBM binding z-score [3]	PBM binding z-score [4]	PBM binding z-score [5]	PBM binding z-score [6]	PBM binding z-score [7]	PBM binding z-score [8]	PBM binding z-score [9]	PBM binding z-score [10]	PBM binding z-score [11]	PBM binding z-score [12]	PBM binding z-score [13]	PBM binding z-score [14]	PBM binding z-score [15]	PBM binding z-score [16]	PBM binding z-score [17]	PBM binding z-score [18]
CCAGACAGGTGAATGGTAACTCAGTCTGGTACGC	0.897	0.735	-0.452	-0.717	0.288	-0.4	-0.302	-0.379	-0.0506	0.381	-0.113	0.0397	0.189	-0.0115	0.0786	-0.333	-0.556	-0.492
GCAGACAGGTGAAACGCAGGTAACACAGGGTGGC	0.623	0.202	0.00158	-0.396	-0.0973	0.067	-0.211	0.594	-0.376	0.622	0.0703	1.1	0.467	-0.772	0.886	1.26	-0.435	-0.401
TCGAGTAGGTTACCAATGGGGCATTCACCTTTCT	3.38	2.75	0.0374	0.508	0.0872	0.579	-0.637	1.1	-0.777	1.13	1.29	1.38	0.58	0.49	0.913	0.504	-0.317	-0.574
AGAATGAGTTTAAGATCAGGGAAACAGAATACAT	-0.319	-0.227	0.514	0.367	0.191	0.341	0.729	0.163	0.965	0.406	-0.102	0.254	0.612	2.68	0.484	0.276	-0.184	2.06
GCGACTGGGGCAAATCAGGTTACCATAAGGTTGG	4.37	3.69	-0.276	-0.972	0.782	1.1	-0.422	0.759	-0.444	1.14	1.4	0.714	0.619	-0.00232	0.576	4.22	0.742	-0.198
CCTTACGGGTCACGAGGTTATACCACGACGAGCG	4.05	5.31	1.4	2.59	3.29	4.71	0.172	6.09	0.951	4.45	3.83	6.22	5.35	1.77	7.21	3.84	1.13	2.24
CCTACTGGGCCATTCAGAGGTCATAGATCATATG	4.09	4.44	0.601	-0.0592	2.01	4.2	1.2	4.42	0.421	2.97	3.97	4.15	2.99	0.411	3.98	3.27	1.4	2.6
